Screens: PubChem BioAssay, National Center for Advancing Translational Sciences (NCATS)
Pol kappa inh: DNA polymerase kappa (human) inhibition. purified Pol kappa, fluorescent DNA synthesis assay, 10 min. AID 588579. Q9UBT6. actives 0.53% (n = 400,000). Potency, µM (highest dose often 107 µM), for inactives: at the top dose activity, negative = inhibition, usual class: inhibitors; further: on the % scale 0 is the no-effect control and ±100 the full control effect
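Inhibition of 10 nM Pol kappa is measured by a fluorescent read-out at 0 and 10 min following addition of 50 nM substrate (final), with a 15-min room-temperature compound preincubation.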
POLH inh: inhibitors of human DNA polymerase eta | Potency, µM (top dose mostly 114 µM), inactives show top-dose activity change, negative = inhibition, most hits filed as inhibitors | recombinant Pol eta, fluorescent DNA replication assay | Q9Y253 | actives 1.2% (n = 390,000); further: on the % scale 0 is the no-effect control and ±100 the full control effect
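Fluorescent replication assay: 50 nM final substrate added after a 15 min room-temperature compound preincubation with 10 nM enzyme. Signal taken at 0 min and again at 10 min.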
Pol beta inh: blocks human DNA polymerase beta activity | actives 1.3% (n = 340,000) | AID 485314 | Potency, µM (titrated, usually from 114 µM), for the others: at the highest dose activity change, negative = inhibition, most hits filed as inhibitors | Pol beta primer extension/strand displacement, fluorescence kinetic; further: on the % scale 0 is the no-effect control and ±100 the full control effect
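Kinetic readout of DNA synthesis with strand displacement by Pol beta. Compound and 10 nM enzyme sit 15 min at room temperature; 50 nM substrate starts the reaction, read immediately and at 10 min.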
WRN inhibitor: blocks human WRN helicase | AID 651768 | WRN helicase unwinding, fluorescent forked duplex, kinetic | Potency, µM (titrated, usually from 114 µM), without a hit: at the highest dose activity change, negative = inhibition, actives largely listed as inhibitors | actives 0.46% (n = 360,000); further: on the % scale 0 is the no-effect control and ±100 the full control effect; nearly all actives have a fitted effect of over 55% in size
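Primary qHTS, 1536-well format. 20 nM WRN + compound, 15 min RT; start with 100 nM forked fluorophore/quencher duplex, 2 mM ATP (final); kinetic read ex 525/em 598 nm.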
POLI inh: DNA polymerase iota (human) inhibition. Q9UNA4. Pol iota fluorescent replication assay, 10 min. Potency, µM (top dose mostly 115 µM), without a hit: at the highest dose activity, negative = inhibition, hits mostly inhibitors. actives 1% (n = 390,000)
Target sequence (Q9UNA4 whole entry, looked up): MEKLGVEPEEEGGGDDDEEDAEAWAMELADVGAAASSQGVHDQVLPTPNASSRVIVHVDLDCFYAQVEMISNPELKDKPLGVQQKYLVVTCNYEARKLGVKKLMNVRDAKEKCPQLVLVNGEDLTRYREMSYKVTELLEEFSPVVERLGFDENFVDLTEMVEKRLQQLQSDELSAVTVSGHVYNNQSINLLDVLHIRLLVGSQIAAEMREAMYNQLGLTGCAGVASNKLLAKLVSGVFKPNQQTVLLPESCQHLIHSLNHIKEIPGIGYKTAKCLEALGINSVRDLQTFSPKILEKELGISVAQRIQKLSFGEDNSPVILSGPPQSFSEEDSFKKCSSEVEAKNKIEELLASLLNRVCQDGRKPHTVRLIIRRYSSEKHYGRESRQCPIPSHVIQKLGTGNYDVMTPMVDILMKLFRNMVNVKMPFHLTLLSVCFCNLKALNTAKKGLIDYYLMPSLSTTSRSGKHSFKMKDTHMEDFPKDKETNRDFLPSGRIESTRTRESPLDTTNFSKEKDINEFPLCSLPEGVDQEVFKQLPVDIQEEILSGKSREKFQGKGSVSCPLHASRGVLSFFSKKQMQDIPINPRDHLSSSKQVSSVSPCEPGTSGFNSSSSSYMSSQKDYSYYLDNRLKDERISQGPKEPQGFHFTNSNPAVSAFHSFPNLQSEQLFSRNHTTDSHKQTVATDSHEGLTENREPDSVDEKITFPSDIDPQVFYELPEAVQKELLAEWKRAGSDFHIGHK
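Fluorescent replication assay read twice, at 0 min and 10 min after adding 50 nM (final) substrate. Enzyme (10 nM) and compounds were first incubated 15 min at room temperature; enzyme-free buffer wells were negative controls.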
FEN1 inhibitor: human FEN1 inhibition | Recombinant FEN1 flap cleavage, fluorescence, 15 min | P39748 | Potency, µM (doses to about 114 µM), inactives show top-dose activity change, negative = inhibition, hits mostly inhibitors | actives 0.35% (n = 390,000) | AID 588795; further: on the % scale 0 is the no-effect control and ±100 the full control effect; nearly all actives have a fitted effect of over 65% in size
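With each library titrated from low to high concentration, compounds met 10 nM FEN1 for 15 min at room temperature before 50 nM substrate was added; readings at 0 and 15 min fed four-parameter Hill curve fits.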
The depositor's hits bear a star; ? = inconclusive; / = no result given; ! = not confirmed by another sample; [ ] = remark or other dose. An excerpt weighted towards active compounds, which were near 2.4% of everything screened. The call rests on the fitted dose curve; in most records, active means well fitted curve in the direction sought with a large enough effect; inconclusive means small, poorly fitted or top-dose-only effect, or another doubt; inactive means no such curve, though single readings can be large; an effect the other way counts as inactive or inconclusive. Potency means the concentration at half of the fitted maximal effect.

SMILES | Pol kappa inh | POLH inh | Pol beta inh | WRN inhibitor | POLI inh | FEN1 inhibitor
CC(C)NC(=O)C1(C)CSCC(=O)N1Cc1cccc(F)c1 (centres undefined) | / | / | / | 1% | / | /
CCn1c(C)nc2cc(C(=O)N/N=C/c3ccc(N4CCOCC4)cc3)ccc21 | -17% | -18% | 22µM* | -5% | ? | -2%
CCCCCCC[n+]1ccc(/C=C/c2c(C)[nH]c3ccccc23)c2ccccc21 | ? | / | / | / | 79µM* | 45µM*
O=c1[nH]c(S)c(/C=C2\C=Nc3ccccc32)s1 | -9% | 40µM* | 31% | -23%[57.1 µM] | 72% | -27%
O=C(O)CCn1cnc2onc(-c3ccccc3Cl)c2c1=O | -15% | -4% | 22µM* | / | 6% | 14%
CN1C2CCC1/C(=C/c1cccn1C)C(=O)/C2=C\c1cccn1C | -11% | ? | ? | -29% | 75% | 0%
CCOC(=O)c1[nH]c2ccccc2c1NC(C)=O | -5% | -15% | 80% | 0% | -2% | -13%
O=C(N/N=C/c1ccc(-c2ccccc2[N+](=O)[O-])o1)c1cncc(Br)c1 | -18% | -16% | 31% | -35% | 58% | -13%
CCOCCCNC(=O)c1cc2c(-c3ccc(Cl)cc3)nn(C)c2s1 | -9% | -9% | 4% | -8% | 7% | -13%
N=C1/C(=C\c2ccc(OC(=O)c3ccco3)cc2)C(=O)N=C2SC=NN12 | -15% | -1% | 44% | ? | 19% | 0%
CCCCCCCCCCCC[n+]1ccc(/C=C/c2c[nH]c3ccccc23)c2ccccc21 | 10% | / | / | / | -18% | -31%
O=C(O)c1cc(-c2ccco2)nc2ccc(Br)cc12 | 7.1µM*! | 2.5µM*! | 3.2µM*! | 10µM*! | 2.8µM*! | 13µM*!
COC(CNC(=O)c1ccc2c3c(onc13)-c1ccccc1C2=O)OC | -32% | ? | 0% | 50µM* | 18µM* | ?
CSc1nc(N(C)NC(=O)c2ccc(F)cc2)c2ccccc2n1 | -15% | 7% | -9% | 4% | 10% | -4%
NC(=O)C1CCN(C(=O)c2ccc(OCC(=O)Nc3cccc(C(F)(F)F)c3)cc2)CC1 | -14% | -12% | / | -1% | 17% | 0%
Cc1ccccc1NC(=O)CN1CCOCC1 | 8% | 4% | 22% | 8% | 115% | 3%
O=C(NC1CCCCC1)c1cc2ccccc2cc1O | -1% | -12% | -8% | -16% | 66% | -4%
COc1ccc(C(=O)NCCN(C)C)c2nc3ccccc3cc12 | ? | ? | / | 40% | 79µM* | 14µM*
Nc1n[nH]c(=S)n1/N=C1/C(=O)Nc2ccccc21 | -22% | 6% | ? | -31%[57.1 µM] | -6% | 89µM*
Cc1occc1C(=O)N1CCN(c2ccc([N+](=O)[O-])cc2)CC1 | -5% | -1% | 40µM* | 3% | ? | -3%
COc1ccccc1N(CC(=O)NC1CCCC1)S(=O)(=O)c1cccc(C(F)(F)F)c1 | -4% | -10% | / | -11% | 8% | -5%
O=c1cc(-c2ccc(O)cc2)oc2ccccc12 | 0% | -2% | 28µM* | -17% | 30% | 5%
CC(=O)Nc1sc2c(c1C#N)CCN(Cc1ccccc1)C2 | -11% | -15% | -2% | 1% | 59% | 0%
Cn1c(=O)c2c(-c3ccc(Br)cc3)n(Cc3ccc(F)cc3)cc2n(C)c1=O | ? | -9% | -19% | / | 89µM* | ?
CCCCOC(=O)CSC1=C(C#N)C(c2ccccc2OCC)C(C#N)C(=O)N1 (centres undefined) | -38% | -15% | 12% | -20%[57.1 µM] | 79µM* | -1%
SMILES | Pol kappa inh | POLH inh | Pol beta inh | WRN inhibitor | POLI inh | FEN1 inhibitor
CC1=C(CO)C(=O)OC([C@@H](C)C2CC[C@H]3C4C[C@H]5O[C@]56[C@@H](O)C=CC(=O)[C@]6(C)C4CC[C@]23C)C1 (some centres undefined) | -18% | 50µM* | ? | ? | ? | -8%
Cc1ccc(-c2nn(-c3ccccc3)cc2C(=O)O)o1 | / | / | 16µM* | / | / | /
COc1ccc(/C=C/C(=O)Nc2ccc(S(=O)(=O)Nc3onc(C)c3C)cc2)cc1OC | -22% | -15% | -18% | ? | -10% | -11%
COc1ccc(C(=O)OCC(=O)NCCCc2ccccc2)c(OC)c1 | -18% | -20% | 14% | 6%[57.1 µM] | 45% | 0%
COc1ccccc1CNC(=O)CSc1ccsc1[N+](=O)[O-] | -16% | -5% | ? | -7% | ? | 38%
Cc1cccc(C)c1N(CC(=O)N1CCOCC1)S(C)(=O)=O | 4% | -18% | 27% | -17% | 213% | 12%
CN1CCN(C(=S)c2ccc(Br)cc2)CC1 | -6% | -15% | 3%[57.1 µM] | ? | 50% | -6%
Cc1nn(CC(=O)OCC(=O)Nc2cccc(S(N)(=O)=O)c2)c(C)c1[N+](=O)[O-] | 2% | -21% | / | 2% | 61% | -5%
Cc1ccccc1NS(=O)(=O)c1ccc2[nH]cc(C(=O)N(C)Cc3ccco3)c(=O)c2c1 | ? | 8.9µM* | 20µM* | -24% | ? | -2%
COc1cc(/C=N/NC(=O)c2cc(-c3ccco3)nc3ccccc23)cc(OC)c1O | ? | ? | 50µM* | -11%[11.6 µM] | 45µM* | -29%
CS(=O)(=O)Oc1ccc2c(c1)O/C(=C\c1cccnc1)C2=O | -7% | -14% | 26% | -1% | -9% | -23%
Cc1cc(O)c(C(C)C)cc1N=Cc1ccccc1O | -12% | -7% | 24% | 1% | 20µM* | ?
Cc1cc2nc3ccc(N(C)C)cc3nc2cc1N | ? | ? | / | 50µM* | 6.3µM* | ?
CN(C)c1ccc(/C=C/c2cccc3cc4ccccc4nc23)cc1 | -15% | / | / | / | -10% | 79µM*
COc1cc2c(NC3CCN(C)CC3)nc(N3CCCCC3)nc2cc1OCCOCCN1CCCC1 | -19% | / | / | / | ? | 20µM*
Cn1cnnc1SCC(=O)NC1CCCN(Cc2ccc(Cl)cc2)C1 (centres undefined) | -18% | -11% | 40% | -29% | 1% | -1%
Cc1ccc(S(=O)(=O)N(CC(O)Cn2c3ccccc3c3ccccc32)c2cccc(C(=O)N(C)C)c2)cc1 (centres undefined) | 79µM* | -13% | -16% | / | 89µM* | 89µM*
Cc1ccc2nc(-c3ccc(-c4ccccn4)s3)cn2c1 | -20% | -18% | 40µM* | ? | ? | -8%
O=C(Nc1nc(-c2ccco2)c(-c2ccco2)s1)C1CCC1 | ? | 25µM* | ? | ? | ? | -26%
CC1(OC(=O)C2CCCC2)C(=O)C=C2C=C(c3ccsc3)OC=C2C1=O (centres undefined) | ? | 32µM* | 35µM* | ? | 45µM* | ?
O=C(Nc1nc2nc(-c3ccccc3)cc(=O)n2[nH]1)c1ccc(Cl)cc1 | -18% | -9% | 22µM* | / | -16% | -12%
N#Cc1c(N)oc(-c2ccco2)c1-c1ccco1 | ? | ? | -16% | -35% | ? | -17%
